Source: PubChem
KCNQ2 enhance = KCNQ2 (rat) channel potentiation | B-score at 10 µM | actives 0.54% (n = 310,000) | AID 2239 | O88943 | CHO-K1 KCNQ2, FluxOR thallium flux fluorescence; hits give high values;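 active = fluorescence ratio B-score at least 3 SD of library B-scores, with initial fluorescence B-score within 3 of them, cut at about 5.3 in these data; same plate scores as AID 2156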;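 note: B-score of peak minus minimum over baseline fluorescence ratio after K+ and Tl+ stimulus; positive B-score means potentiation of KCNQ2 with more thallium influx and brighter signal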
KCNQ2 block = inhibitors of rat KCNQ2 potassium channel. O88943. CHO-K1 KCNQ2, FluxOR thallium flux, 20 min; hits give low values. B-score at 10 µM. actives 1.1% (n = 310,000);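 active = fluorescence ratio B-score at most minus 3 library SDs, with starting brightness B-score within 2 library SDs, cut at about -5.5 in these data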
Kir21 conf inh = confirmation of mouse Kir2.1 potassium channel inhibitors | shares compounds with KCNQ2 enhance | Kir2.1-expressing cells, FluxOR thallium flux fluorescence; hits give low values | Tl flux remaining, % of negative control (hits give low values), % at 10 µM | actives 41% (n = 2,300) | AID 2032;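 active = Primary-screen hit whose thallium flux fell at least 3 control SD below untreated wells in both duplicates, with normal baseline fluorescence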;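 note: 0% = blank wells without stimulus and 100% = stimulated no-compound controls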
HEK293 ctr = counter-screen for Kir2.1 inhibitors: effect in parental HEK293 cells | FluxOR signal as % of negative control (100 = no effect), % at 10 µM | shares compounds with KCNQ2 enhance | FluxOR thallium flux fluorescence; 0% = unstimulated blank wells | actives 19% (n = 2,300);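 active = dye signal at least 3 control SD above or below untreated wells in both duplicates, raw fluorescence within 3, either direction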;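 note: percent is based on the flux ratio of peak minus minimum fluorescence over baseline F0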
CHO-K1 ctr = alters thallium flux in parental CHO-K1 cells, KCNQ2 counter-screen; activity increase over 3SD of controls, % at 10 µM; actives 43% (n = 1,200); AID 2282; FluxOR thallium flux fluorescence; zero = vehicle mean+3SD, 100% = vehicle-minus-blank window; shares compounds with KCNQ2 enhance;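 active = signal rise of at least 3 SD above the untreated control mean, in both duplicate wells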;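 note: counter screen of KCNQ2 potentiator hits so any rise reflects channel-independent effects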
KCNQ1 pot spec = tests whether KCNQ2 potentiators also act on human KCNQ1; shares compounds with KCNQ2 enhance; CHO KCNQ1 stable, FluxOR thallium flux fluorescence; beyond 3SD, as % of vehicle-control signal; activation over 3SD threshold, % at 10 µM; actives 28% (n = 1,200); AID 2283;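 active = fluorescence ratio rise of at least 3 SD of vehicle wells above their mean, in both replicate wells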;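 note: 0% = vehicle mean plus 3 SD and 100% = vehicle minus unstimulated blank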
Target sequence (P51787 whole entry, looked up): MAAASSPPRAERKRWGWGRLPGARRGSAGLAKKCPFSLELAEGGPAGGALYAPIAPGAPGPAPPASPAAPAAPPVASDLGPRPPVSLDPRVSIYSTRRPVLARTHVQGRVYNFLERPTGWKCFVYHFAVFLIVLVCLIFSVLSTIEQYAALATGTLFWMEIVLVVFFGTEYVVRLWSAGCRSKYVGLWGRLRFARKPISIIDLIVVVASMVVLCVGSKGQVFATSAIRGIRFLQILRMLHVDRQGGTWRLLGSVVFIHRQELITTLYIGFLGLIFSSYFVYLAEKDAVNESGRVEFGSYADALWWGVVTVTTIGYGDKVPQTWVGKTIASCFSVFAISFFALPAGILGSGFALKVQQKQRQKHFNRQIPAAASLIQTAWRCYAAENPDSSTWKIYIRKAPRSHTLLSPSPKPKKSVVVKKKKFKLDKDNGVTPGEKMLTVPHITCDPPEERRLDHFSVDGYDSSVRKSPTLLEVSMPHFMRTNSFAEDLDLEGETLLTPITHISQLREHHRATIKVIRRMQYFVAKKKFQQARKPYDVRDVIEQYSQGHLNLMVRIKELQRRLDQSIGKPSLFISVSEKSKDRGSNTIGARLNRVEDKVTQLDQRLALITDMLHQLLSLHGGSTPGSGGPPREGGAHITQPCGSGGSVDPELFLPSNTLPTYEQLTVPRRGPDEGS
KCNQ2 pot conf = confirmation of rat KCNQ2 potassium channel potentiators. potentiation, less the hit threshold, % at 10 µM. CHO-KCNQ2 cells, FluxOR thallium flux fluorescence. actives 68% (n = 1,200). AID 2287. shares compounds with KCNQ2 enhance;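 active = fluorescence ratio rising 3 SD or more over the vehicle control mean in both replicates, plus primary screen hit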;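 note: peak minus minimum thallium fluorescence divided by baseline after K/Tl stimulus; 0% = vehicle mean plus 3 SD and 100% = vehicle minus unstimulated blank difference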
Kir2-1 sel = mouse Kir2.1 off-target activity of KCNQ2 potentiators. AID 2345. activity over 3SD threshold, % at 10 µM. HEK293 Kir2.1, FluxOR thallium flux fluorescence. actives 2% (n = 1,200). shares compounds with KCNQ2 enhance;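 active = fluorescence ratio rise of at least 3 SD above the vehicle-control mean, seen in both replicates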;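 note: 0% = vehicle mean plus 3 SD and 100% = vehicle minus no-stimulus blank window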
KCNQ2 W236L MoA = KCNQ2 potentiators acting on retigabine-insensitive rat KCNQ2 W236L mutant; shares compounds with KCNQ2 enhance; CHO KCNQ2-W236L, automated patch clamp current; current increase over 3SD of negative controls (%), hits give high values, % at 25 µM; actives 10% (n = 940); AID 2558;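 active = current increase at least 3 SD of the untreated controls above them in both duplicate recordings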
An asterisk follows results filed as active; i = inactive; / = not tested or not shown. Sampled rows, rich in hits. Any-hit rate of the full collection: about 1.6%.

SMILES	KCNQ2 enhance	KCNQ2 block	Kir21 conf inh	HEK293 ctr	others
O=C(NCC1CCCO1)c1cccc2ccccc12 (centres undefined)	0.01	i	/	/
CCc1nnc(NC(=O)CSc2nnc3nc(C)cc(C)n23)s1	0.49	i	/	/
Cc1cccc(-n2c(C)c(C)c3c(N)ncnc32)c1	/	i	/	/
N#C/C(=C\c1ccc(Cl)cc1)c1n[nH]c(Cn2cncn2)n1	/	i	/	/
COc1ccc2c(c1)CC(N1CCN(C)CC1)c1cc(OC)ccc1S2 (centres undefined)	/	i	/	/
c1ccc(-c2nc(NCCCN3CCOCC3)c3ccccc3n2)cc1	0.42	i	/	/
CSc1cc(C)c(OCC(=O)Nc2ccc(NC(C)=O)cc2)c(C)c1	0.09	i	/	/
Cc1ccc2c(c1)cc(C(=O)N[C@@H](Cc1ccccc1)C(=O)O)n2C	0.62	i	/	/
O=C(Nc1ccc(N=Nc2ccccc2)c(NC(=O)C2CCCO2)c1)C1CCCO1 (centres undefined)	/	i	/	/
O=C(Nc1ccc(F)cc1)Nc1ccccc1N1CCCCC1	1.47	i	/	/
CC(C)(C)n1nc2c(c1NC(=O)c1ccc(Cl)c([N+](=O)[O-])c1)CS(=O)(=O)C2	/	i	/	/
CCCc1cc2c(cc1NC(=O)c1ccco1)OCO2	/	i	/	/
Cc1ccccc1OCc1nc2ccccc2c(=O)n1/N=C/c1cn[nH]c1-c1ccccc1	/	i	/	/
CCCNC(=O)COc1coc(CN2CCN(c3ccc(F)cc3)CC2)cc1=O	/	i	/	/
COc1ccc(N(CC2CO2)S(=O)(=O)c2ccc(C)cc2)cc1 (centres undefined)	/	i	/	/
COc1ccc(C=C(c2nc3ccccc3s2)c2nc3ccccc3s2)cc1O	/	i	/	/
O=C(N/N=C/c1cccs1)c1[nH]ncc1Br	11.1*	i	i	i	CHO-K1 ctr=115.3*;KCNQ1 pot spec=-14.4;KCNQ2 pot conf=43.2*;Kir2-1 sel=-32.6;KCNQ2 W236L MoA=i
COc1ccc(/C=C2\N=C(c3ccc(C)cc3)OC2=O)cc1	/	i	/	/
Cc1cc(OCC(=O)NCCCn2ccnc2)c2c(C)c(C)c(=O)oc2c1	/	i	/	/
CCc1c(C)nc(SCC(=O)N2CCCCC2C)[nH]c1=O (centres undefined)	5.46*	i	i	i	CHO-K1 ctr=19.5*;KCNQ1 pot spec=-16.5;KCNQ2 pot conf=-25.6;Kir2-1 sel=-33.7
CC(C)c1ccc(COc2ccc(C(=O)N3CCOCC3)cc2)cc1	/	i	/	/
CC1(C)Cc2c(sc3nc(=S)[nH]c(N)c23)CO1	/	i	/	/
COc1cc2c(cc1OC)C(c1ccc(-c3ccc(Cl)cc3Cl)o1)=NCC2	/	i	/	/
O=C(NC(=S)NCCC1=CCCCC1)c1ccco1	11.9*	i	i	229.0%*	CHO-K1 ctr=-8.6;KCNQ1 pot spec=-25.7;KCNQ2 pot conf=33.6*;Kir2-1 sel=-39.8;KCNQ2 W236L MoA=i
Cc1ccc(NC(=O)COc2ccccc2CNC(C)(C)CC(C)(C)C)cc1	/	i	43.5%*	i
SMILES	KCNQ2 enhance	KCNQ2 block	Kir21 conf inh	HEK293 ctr	others
CCOC(=O)C1CCN(C(=O)COc2ccc(S(=O)(=O)N3CCCC3)cc2C)CC1	0.39	i	/	/
O=C(COc1ccc2cc(Br)ccc2c1Br)N1CCOCC1	9.51*	i	i	i	CHO-K1 ctr=42.4*;KCNQ1 pot spec=-4.6;KCNQ2 pot conf=8.8*;Kir2-1 sel=-43.8;KCNQ2 W236L MoA=i
CC(=O)N1CCC(C(=O)NC2CCCc3c2cnn3-c2cc(F)cc(F)c2)CC1 (centres undefined)	0.53	i	/	/
Clc1ccc(-c2csc3ncnc(Cl)c23)cc1	0.92	i	/	/
Cc1ccc2nc(NC(=S)NC(=O)c3ccco3)sc2c1	12*	i	i	228.0%*
CC(Sc1ccc(Cl)cc1)C(=O)NCc1ccc2c(c1)OCO2 (centres undefined)	7.66*	i	i	i	CHO-K1 ctr=81.4*;KCNQ1 pot spec=13.9*;KCNQ2 pot conf=3.7*;Kir2-1 sel=-64.2;KCNQ2 W236L MoA=i
CC1CCC(n2c(=S)[nH]c3ccccc3c2=O)CC1 (centres undefined)	10.6*	i	i	i	CHO-K1 ctr=-1.4;KCNQ1 pot spec=82.7*;KCNQ2 pot conf=27.0*;Kir2-1 sel=-26.8;KCNQ2 W236L MoA=i
CC(=O)Nc1ccc(NC(=O)CS(=O)(=O)c2cn(CC(=O)N3CCC(C)CC3)c3ccccc23)cc1	1.18	i	/	/
COCc1ccc(CN2CCCC(C(=O)Nc3ccccc3-c3ccc(OC)cc3)C2)o1 (centres undefined)	0.15	i	/	/
CCOc1cc(C)c(Cl)cc1S(=O)(=O)NCc1ccc2c(c1)OCO2	/	i	68.0%*	i
O=S1(=O)C=C(Oc2ccc(F)cc2)c2ccccc21	0.45	i	/	/
CC(C(Sc1ccccc1N)c1ccccc1)[N+](=O)[O-] (centres undefined)	/	i	52.0%*	i
CC(NC(=O)c1ccncc1)C(C)(C)C (centres undefined)	16.2*	i	i	i	CHO-K1 ctr=-15.2;KCNQ1 pot spec=-17.7;KCNQ2 pot conf=-17.9;Kir2-1 sel=-38.6
O=C(Nc1ccc([N+](=O)[O-])cn1)c1cc(-c2cccc(Br)c2)nc2ccccc12	/	i	/	/
CCC(=Nc1ccccc1O)C1=C(O)CC(c2ccccc2)CC1=O (centres undefined)	0.29	i	/	/
Cc1ccc(C)c(OCC(=O)Nc2ccccc2C(=O)N2CCOCC2)c1	1.29	i	/	/
COCC(=O)Nc1nnc(-c2ccc(C(C)(C)C)cc2)s1	1.32	i	/	/
CSc1ccc(CN(C)C(C)C(=O)NCc2ccccc2)cc1 (centres undefined)	/	i	34.5%*	i
N#CCCN(C(=O)c1ccc2c(=O)n3c(nc2c1)CCCCC3)c1ccccc1	0.8	i	/	/
CCOC(=O)c1c(N)sc(C(N)=O)c1C	/	i	/	/
COc1ccc(-c2nc3cc(C)ccn3c2NCc2ccc3c(c2)OCO3)cc1	/	i	/	/
CC1CCN(C(=O)COc2ncnc3ccccc23)CC1	0.45	i	/	/
O=C(CSc1nc2ccccc2o1)Nc1ccc(N2CCOCC2)cc1	/	i	/	/
O=C(OCc1ccccn1)c1ccc(COc2ccc3ccccc3c2)o1	5.41*	i	i	i	CHO-K1 ctr=-13.9;KCNQ1 pot spec=-7.5;KCNQ2 pot conf=-19.2;Kir2-1 sel=-21.9
CCc1nc(C)cn1S(=O)(=O)c1cc(Br)c(C)cc1OC	/	i	35.0%*	i
CCN(Cc1ccccc1)C(=O)C1CCN(CC2CC=CCC2)CC1 (centres undefined)	/	i	/	/
